Bioassay records deposited in PubChem by National Center for Advancing Translational Sciences (NCATS).
An excerpt weighted towards active compounds, which were near 19% of everything screened.
TDP1 cell noCPT = qHTS for Inhibitors of human tyrosyl-DNA phosphodiesterase 1 (TDP1): qHTS in cells in absence of CPT; DT40 Tdp1-/- hTDP1 cells, no CPT, ATP luminescence, 48 h; Potency, µM (titrated, usually from 46.2 µM), for inactives: at the top dose activity change, negative = growth inhibition, hits mostly inhibitors; hit rate 15% among 420,000; AID 686978, 2013; further: potency means the concentration at half of the fitted maximal effect; on the % scale 0 is the no-effect control and ±100 the full control effect; nearly all actives have a fitted effect of over 55% in size
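Compound effects on proliferation are scored in DT40 Tdp1-/-;hTDP1 cells in the absence of CPT. ATP levels (CellTiter-Glo luminescence) are recorded after a ≥48 hr, 37 °C incubation.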
ASM inhibitor = human S-ASM enzyme inhibition; hit rate 0.006% among 340,000; Potency, µM (titrated, usually from 57.5 µM), without a hit: top-dose activity change, negative = inhibition, usual class: inhibitors; AID 504937; placental ASM, HMU-PC fluorogenic substrate, 60 min; further: potency means the concentration at half of the fitted maximal effect
Target sequence (P17405 47-631 limits assumed): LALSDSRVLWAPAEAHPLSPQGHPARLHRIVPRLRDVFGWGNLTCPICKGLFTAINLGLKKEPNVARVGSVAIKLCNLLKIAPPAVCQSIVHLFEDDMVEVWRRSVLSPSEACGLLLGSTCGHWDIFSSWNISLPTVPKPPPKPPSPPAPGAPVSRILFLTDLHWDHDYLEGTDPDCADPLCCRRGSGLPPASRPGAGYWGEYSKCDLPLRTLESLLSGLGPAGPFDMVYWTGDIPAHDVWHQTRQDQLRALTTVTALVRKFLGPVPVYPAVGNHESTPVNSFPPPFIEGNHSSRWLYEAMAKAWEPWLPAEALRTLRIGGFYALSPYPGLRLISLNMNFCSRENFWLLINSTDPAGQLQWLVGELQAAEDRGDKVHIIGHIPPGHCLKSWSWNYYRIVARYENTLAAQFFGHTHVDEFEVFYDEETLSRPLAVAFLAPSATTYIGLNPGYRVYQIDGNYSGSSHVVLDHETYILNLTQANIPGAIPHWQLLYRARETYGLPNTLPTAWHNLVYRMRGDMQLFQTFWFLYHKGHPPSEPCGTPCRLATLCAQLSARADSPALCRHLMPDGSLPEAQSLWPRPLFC
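HMU-PC0 cleavage (9 uM final) by human placental ASM, 60 min at 37 °C following 10 min compound exposure at RT; stopped at pH 10, fluorescence Ex 386/Em 447 nm.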
IL-1B inflam inh = blocks inflammasome-driven IL-1 beta release | activity change, % at 57.5 µM | hit rate 4.7% among 360,000 | THP-1 LPS/ATP IL-1B secretion, AlphaLISA, 16 h; stronger effect = lower value; in the data active means activity change below about -50%; inconclusive means mostly about -30% to -49%; further: on the % scale 0 is the no-effect control and ±100 the full control effect
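Secreted IL-1B measured by AlphaLISA bead assay after 16 h compound exposure of THP-1 cells; compounds (final up to 57.5 uM) added 1 h before LPS (250 ng/mL) and ATP (1.25 mM) stimulation; lower signal means less secretion.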
TGFb inhibitor = TGF-b pathway inhibition; HepG2 CAGA-GFP TGF-b/SMAD3 reporter, GFP fluorescence, 18 h; TGF-beta stimulated, 500 pg/mL final; Potency, µM (highest dose often 46.1 µM), for inactives: at the top dose activity, negative = inhibition, most hits filed as inhibitors; hit rate 1.2% among 410,000; AID 588855; further: potency means the concentration at half of the fitted maximal effect; on the % scale 0 is the no-effect control and ±100 the full control effect; nearly all actives have a fitted effect of over 65% in size
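Read-out: total well GFP (ex488/em500-530) summed from mean per-cell fluorescence. Cells: HEPG2 CAGA-GFP, 1% FBS DMEM, 18 h at 37 degrees C with 500 pg/mL final TGF-beta. Unstimulated wells served as the full-inhibition control; stimulated DMSO wells = 0%.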
HepG2 viability = kills HepG2 cells in TGF-b inhibitor counter-screen; HepG2 CAGA-GFP viability, ATP luminescence, 18 h; Potency, µM (highest dose often 46.1 µM), inactives show at the top dose activity change, negative = cytotoxicity, actives largely listed as cytotoxic; hit rate 0.76% among 410,000; AID 588856; further: potency means the concentration at half of the fitted maximal effect
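CellTiter-Glo luminescence gave cytotoxicity after 18 hours at 37 degrees C. The cells were HepG2 CAGA-GFP in 1% FBS DMEM, stimulated with 500 pg/mL TGF-beta after compound addition. %Activity was normalised to no-cell wells (complete cell-killing) and DMSO (no toxicity), and curves were fitted and classified.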
TDP1 cell CPT = DT40-hTDP1 cell growth loss with CPT. hit rate 12% among 420,000. Potency, µM (doses to about 46.2 µM), for inactives: top-dose activity change, negative = growth inhibition, actives largely listed as inhibitors. chicken DT40 Tdp1-/-;hTDP1 cells + 20 nM CPT, ATP luminescence, 48 h; further: potency means the concentration at half of the fitted maximal effect; on the % scale 0 is the no-effect control and ±100 the full control effect; nearly all actives have a fitted effect of over 55% in size
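Chicken DT40 Tdp1-/- cells complemented with human TDP1, 400 cells/well, exposed to compounds plus 20 nM camptothecin for at least 48 h at 37 C; viability read as ATP content by CellTiter-Glo luminescence.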
* marks the source's active call; other numbers are inactive results; i = inactive; u = inconclusive; x = not tested or not shown; ! = repeats disagree; [ ] = dose if it differs, or a comment. Unless noted, the call rests on the fitted dose curve; in most records, active means well fitted curve in the direction sought with a large enough effect; inconclusive means small, poorly fitted or top-dose-only effect, or another doubt; inactive means no such curve, though single readings can be large; an effect the other way counts as inactive or inconclusive.

SMILES | TDP1 cell noCPT | ASM inhibitor | IL-1B inflam inh | TGFb inhibitor | HepG2 viability | TDP1 cell CPT
CC(C)[C@@H](C(=O)NC1CC1)N1C(=O)N2CCc3c([nH]c4ccccc34)[C@@]2(C)C1=O | -28% | 1% | 21 | -21% | -28% | u
CCN(Cc1ccccc1)C(=O)c1ccc2c(=O)n3c(nc2c1)CCC3 | u | 6% | 9 | -44% | 5% | -9%
Cc1ccccc1OCc1nc2ccccc2c(=O)n1/N=C/c1cn[nH]c1-c1ccc(Br)cc1 | u | -19% | -23 | 2% | -5% | u
Cc1ccc(NC(=S)N(Cc2cccs2)Cc2cc3cc(C)ccc3[nH]c2=O)cc1 | u | -9% | -8 | u | 23% | u
CSc1ccc(NC(=O)NCc2cccnc2)cc1 | 2% | 6% | -22 | 2% | -23% | 6%
Cc1ccc(/C=C/c2ccc3cccc(O)c3n2)s1 | 16µM* | 3% | -16 | -4% | -10% | u
NS(=O)(=O)c1cccc(NC(=O)CSc2ncc(C(F)(F)F)cc2Cl)c1 | -29% | -2% | -111* | -16% | -37% | -40%
CN(C)S(=O)(=O)c1ccc2c(c1)N(CC(=O)Nc1ccc(OC(F)(F)F)cc1)C(=O)CS2 | u | x | x | u | -39% | 16µM*
COc1ccc(CNC(=O)NCc2ccc(OC)c(OC)c2)cc1OC | -6% | 1% | 30 | -9% | -20% | -10%
CC(C)=CCC[C@@](C)(O)[C@H]1CC=C(C)CC1 | -3% | x | x | x | x | -8%
O=C(OCC(=O)N1CCOCC1)c1cccc(F)c1 | -14% | -3% | 5 | -9% | -5% | 4%
CSc1ccc(/C=C/C(=O)c2ccc(NC(C)=O)cc2)cc1 | 21µM* | 155% | u | 29% | -15% | 16µM*
CCOc1cccc(CC(=O)NCc2ccc3c(c2)CCN3C(C)=O)c1OCC | -16% | x | x | -1% | -16% | 8%
CN1CCN(C2=Cc3cc(Cl)ccc3Sc3cc(F)ccc32)CC1 | 29µM* | -25% | -100* | u | -87% | u
C=CCCN(C1CCCC1)S(=O)(=O)c1ccccc1Br | -34% | 0% | 10 | u | 3% | u
Cn1c(=O)c2c(nc(NCCCO)n2Cc2cccc(C(F)(F)F)c2)n(C)c1=O | 15µM* | -1% | 11 | 0% | -10% | 18µM*
Cc1cccc(N(CC(=O)NCCSCc2ccc(Cl)cc2)S(C)(=O)=O)c1C | 26µM* | x | x | -20% | -39% | 18µM*
COc1ccc(-n2c(=O)c3c4c(sc3n(CC(=O)C(C)(C)C)c2=O)CCCC4)c(OC)c1 | u | x | x | 0% | -3% | 15µM*
O=C(O)[C@H](O)[C@@H](O)[C@H](O[C@@H]1O[C@H](CO)[C@H](O)[C@H](O)[C@H]1O)[C@H](O)CO | 3%[21.1 µM] | x | x | x | x | -1%[21.1 µM]
O=C(NC(=S)Nc1ccc2[nH]c(=O)[nH]c2c1)c1cccc(F)c1 | -23% | 2% | 11 | -14% | -19% | -21%
COc1ccccc1NC(=O)CCNS(=O)(=O)c1ccc2c(c1)CCN2C(=O)C1CC1 | u | x | x | -1% | 13% | u
CCN(CC)C(=S)SCC(=O)Nc1ccc(F)cc1 | u | 3% | -26 | 12% | 3% | 21µM*
CCN(c1ccccc1)S(=O)(=O)c1ccc(Oc2ccc(C(C)=O)cc2OC)nc1 | 16µM* | -1% | 14 | u | -30% | u
Cn1c(=O)c2c(nc(NCC3CCCO3)n2Cc2cccc(Br)c2)n(C)c1=O (stereo not drawn) | 15µM* | 2% | 0 | -8% | 1% | u
COc1ccc(-c2noc(CCC(=O)N3CCN(c4cccc(C(F)(F)F)c4)CC3)n2)cc1 | 23µM* | -19% | u | u | 2% | u
SMILES | TDP1 cell noCPT | ASM inhibitor | IL-1B inflam inh | TGFb inhibitor | HepG2 viability | TDP1 cell CPT
NC(=S)N/N=C/c1cn(-c2ccccc2)nc1-c1cccnc1 | 2.9µM* | 4% | -19 | u | -47% | 12µM*
CCOc1ccc(NC(=O)c2sc3nc4c(cc3c2N)CCCCCC4)cc1 | u | x | x | -6% | -26% | 8.2µM*
O=C(Nc1ccccn1)C1CCCN(c2ncnc3c2nc2n3CCCCC2)C1 (stereo not drawn) | 15µM* | 1% | 66 | -12% | -18% | u
CC(=O)N1CCc2c(sc3c2c(=O)n(CCc2ccccc2)c(=O)n3Cc2cccc(C)c2)C1 | 16µM* | x | x | -1% | -21% | 15µM*
COc1ccc(N2C(=O)CC(Sc3ncccc3C(=O)O)C2=O)cc1 (stereo not drawn) | -3% | 0% | 9 | -8% | -10% | -1%
CCOC(=O)c1ccc(NC(=S)Nc2ccccn2)cc1 | 15µM* | -4% | -1 | -12% | -8% | u
CCOc1ccc(OCCC(=O)OCC(=O)Nc2cccc(S(=O)(=O)N3CCCCC3)c2)cc1 | u | -10% | 17 | -23% | -16% | u
CCCn1c(CN2CCN(C(=O)OCC)CC2)nc2cc(NC(C)=O)ccc21 | 16µM* | 18% | -3 | -16% | 1% | u
COC(=O)c1ccc(C(=O)NC2CCSc3ccccc32)cc1 (stereo not drawn) | 0% | -1% | 0 | -2% | -40% | -6%
COc1cccc(C(=O)NC(=S)N2c3ccccc3CC2C)c1OC (stereo not drawn) | u | 1% | 5 | -7% | -24% | -1%
COc1ccc(C(=O)O)cc1S(=O)(=O)N1CCN(Cc2ccc3c(c2)OCO3)CC1 | -11% | 1% | 18 | -2% | 15% | 26%
CC(O)(c1ccccc1)c1nc(-c2cccc(F)c2)cs1 (stereo not drawn) | -22% | x | -1 | u | -20% | 21µM*
C/C=C/c1cccc(-c2nc(C(=O)NC3Cc4ccccc4C3)cc3c2[C@@H](CCO)N(C(C)=O)C3)c1 | u | x | -57* | x | x | 15µM*
Nc1ncc(Br)cc1S(=O)(=O)NCCC(=O)Nc1cccc(Cl)c1 | -13% | -6% | -61* | -10% | -21% | -20%
